Screens from PubChem BioAssay.
NPC1 promoter act: qHTS Assay for NPC1 Promoter Activators; Huh7 NPC1 promoter luciferase reporter, 24 h; Potency, µM (top dose mostly 9.22 µM), without a hit: at the highest dose activation, actives largely listed as activators; 2.4% of 320,000 active; AID 485313, 2010; note: % of control where 0% means no effect; nearly all actives have a fitted effect of over 60% in size
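Luminescence from an NPC1 promoter-driven luciferase reporter in stably transfected Huh7 cells was measured after 24 h compound treatment at 37 °C, followed by 10 min ambient incubation with luciferase detection reagent.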
ELG1 genotox: qHTS screen for small molecules that induce genotoxicity in human embryonic kidney (HEK293T) cells expressing luciferase-tagged ELG1; HEK293T ELG1-luciferase reporter, luminescence, 16 h; Potency, µM (doses to about 46 µM), for inactives: top-dose activity change, positive = activation, usual class: activators; 1.3% of 330,000 active; note: % of control where 0% means no effect; nearly all actives have a fitted effect of over 60% in size
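DMSO vehicle served as control against compound-treated ELG1-luciferase HEK293T cells; exposure lasted 16 hr at 37 °C and 5% CO2, followed by ONE-Glo luminescence detection after 30 min.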
FLuc modulator: qHTS profiling assay for firefly luciferase inhibitor/activator using purifed enzyme and Km concentrations of substrates (counterscreen for miR-21 project); purified FLuc, Km substrates, luminescence inhibition; AID 588342, 2011; Luciferin 4-monooxygenase (Photinus pyralis), P08659; 6.9% of 360,000 active; Potency, µM (highest dose often 57.5 µM), without a hit: at the top dose activity change, negative = inhibition, usual class: inhibitors;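 note: plate controls were vehicle for no effect and reference inhibitor for full effect; nearly all actives have a fitted effect of over 55% in size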
Target sequence (P08659 whole entry, looked up): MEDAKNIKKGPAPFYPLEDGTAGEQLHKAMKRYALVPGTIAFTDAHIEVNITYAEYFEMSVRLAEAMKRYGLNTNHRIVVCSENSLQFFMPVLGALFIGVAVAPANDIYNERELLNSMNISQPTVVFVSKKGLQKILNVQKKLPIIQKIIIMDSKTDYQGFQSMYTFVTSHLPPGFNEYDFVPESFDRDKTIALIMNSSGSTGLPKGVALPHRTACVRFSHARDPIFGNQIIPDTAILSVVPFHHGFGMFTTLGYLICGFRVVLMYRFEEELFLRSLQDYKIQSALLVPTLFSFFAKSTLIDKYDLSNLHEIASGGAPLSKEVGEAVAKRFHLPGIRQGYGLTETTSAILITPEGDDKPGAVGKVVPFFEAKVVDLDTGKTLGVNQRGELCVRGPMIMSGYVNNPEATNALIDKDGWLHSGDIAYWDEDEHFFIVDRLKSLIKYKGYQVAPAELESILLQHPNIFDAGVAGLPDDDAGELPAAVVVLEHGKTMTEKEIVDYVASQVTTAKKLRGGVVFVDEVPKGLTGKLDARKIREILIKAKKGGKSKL
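Purified P. pyralis luciferase, 10 nM final, with Km-level 10 uM D-luciferin and 10 uM ATP in 50 mM Tris acetate pH 7.5, 10 mM Mg acetate, 0.01% Tween-20, 0.05% BSA; 6-point qHTS titration about 60 µM downward; luminescence read.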
SMN2 splice enh: qHTS Assay for Enhancers of SMN2 Splice Variant Expression. HEK293 SMN2-luciferase splicing reporter, luminescence, 30-36 h. Potency, µM (highest dose often 46.1 µM), without a hit: at the top dose activity change, positive = activation, most hits filed as activators. 2.8% of 210,000 active; note: % of control where 0% means no effect; nearly all actives have a fitted effect of over 55% in size
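HEK293 cells carry an SMN2 minigene-luciferase reporter in which exon 7 inclusion puts luciferase in frame. Cells were seeded at 2000 cells/well, attached for 10-12 hours, then exposed to compounds for 30-36 hours at 37C before ONE-Glo luminescence.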
ELG1 DNA repair: qHTS screen for small molecules that inhibit ELG1-dependent DNA repair in human embryonic kidney (HEK293T) cells expressing luciferase-tagged ELG1; HEK293T ELG1-luciferase reporter, luminescence, 16 h; DNA damage induced by 5-fluorouridine; Potency, µM (titrated, usually from 46.1 µM), inactives show at the top dose activity change, negative = inhibition, hits mostly inhibitors; 2.3% of 330,000 active; AID 504467, 2011; note: % is set by controls: 0 for no effect and ±100 for the full control effect; nearly all actives have a fitted effect of over 55% in size
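Step one: seed 2,000 cells per well. Step two: pin-transfer compound or DMSO alongside 5-fluorouridine. Step three: incubate 16 hr, 37 °C, 5% CO2. Step four: add ONE-Glo, wait 30 min, read luminescence.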
Rab9 promoter act: qHTS Assay for Rab9 Promoter Activators; Potency, µM (top dose mostly 9.22 µM), for the others: at the highest dose activation, negative = inhibition, usual class: activators; 2.8% of 320,000 active; Huh7 Rab9 promoter-luciferase reporter, luminescence, 24 h; AID 485297, 2010; note: % of control where 0% means no effect; nearly all actives have a fitted effect of over 60% in size
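Luminescence read-out: Huh7 cells stably expressing Rab9-luciferase, treated 24 h with compound at 37 °C, then lysed with luciferase reagent for 10 min at ambient before reading.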
Starred values were filed as active, the others as inactive; ? = inconclusive; · = no result shown; [ ] = dose if it differs, or a comment. A selection: hits, their analogues and other compounds. The true share with any hit is near 9.2%. Calls come from the whole dose curve; as a rule, active = well fitted curve in the direction sought with a large enough effect; inconclusive = small, poorly fitted or top-dose-only effect, or another doubt; inactive = no such curve, though single readings can be large; an effect the other way counts as inactive or inconclusive. Potency is the fitted concentration of half-maximal effect.

SMILES | NPC1 promoter act | ELG1 genotox | FLuc modulator | SMN2 splice enh | ELG1 DNA repair | Rab9 promoter act
COCC(=O)Nc1nnc(-c2cccs2)s1 | 10.4% | ? | ? | 10.2% | ? | 23.3%
N[C@@H](CNO)C(=O)O | · | · | · | -10.8%[9.22 µM] | · | ·
Cc1cs/c(=N/C(=S)Nc2ccccc2)n1C | 1.12µM* | 2.91µM* | 4.78µM* | 1.26µM* | ? | 1.58µM*
COc1ccc(NC(=S)c2ccncc2)cc1 | -2.5% | -0.2% | 0.4% | -49.8% | 0.3% | -10.8%
COc1ccc(-c2csc(N(CCCN3CCOCC3)C(=O)c3ccco3)n2)cc1 | 0.2% | -6.5% | 4.1% | -26.1% | 16.4µM* | -5.0%
Cc1ccc(NC(=O)c2cccc(C(=O)Nc3ccc(C)cc3C(=O)O)c2)c(C(=O)O)c1 | -0.5% | -10.6% | 26.9µM* | · | ? | -3.9%[1.84 µM]
Cc1ccc(C(=O)Nc2ccc(Br)c(C(F)(F)F)c2)cc1 | ? | -0.8% | 13.5µM* | 33.0% | ? | ?
O=C1CC(c2ccc3c(c2)OCO3)Sc2nc3ccccc3n21 (stereo unspecified) | 3.98µM* | ? | 1.51µM* | ? | ? | 18.3%
Cc1ccccc1NC(=O)c1c(C)oc2ccc(O)c(CN3CCCCCC3)c12 | · | · | -4.4% | -12.6% | · | ·
COc1cc(C#N)ccc1OC(=O)c1cccc(S(=O)(=O)N2CCN(C)CC2)c1 | 0.8% | 0.7% | -1.1% | · | 8.8% | 1.0%
Cc1ccc(C(=O)N(Cc2nnc(-c3ccc(Cl)cc3)o2)C2CC2)o1 | 0.6% | 1.1% | -26.5% | · | ? | -4.7%
CCOc1ccc(N/C(C)=C/C(=O)c2ccc(C)o2)cc1 | ? | ? | 6.01µM* | -7.5% | ? | ?
COc1cc(/C=N/NC(=O)c2cccc(NC(=O)c3ccccc3Cl)c2)ccc1O | 4.9% | -9.3% | 15.1µM* | -6.6% | ? | -4.6%
COc1ccc(-n2c(-c3ccc(Cl)cc3)c[n+]3c2CCCCC3)cc1 | -16.8% | -9.8% | -0.6% | · | 5.8µM* | -36.3%
NC(=O)CC(NC(=O)c1ccccc1)c1ccc(NCc2ccccn2)c([N+](=O)[O-])c1 (stereo unspecified) | -1.1% | -0.5% | -0.8% | · | -20.2% | -0.7%
O=C(Nc1ccc(OC(F)(F)F)cc1)c1noc2c1CCCC2 | · | · | ? | 8.91µM* | · | ·
CC(C)(C)CC(=O)Nc1ccc(S(=O)(=O)N2CCCC2)cc1 | -2.7% | 1.1% | -2.0% | · | ? | -6.1%
N#Cc1ccc(-c2csc(-c3ccno3)n2)cc1 | 2.3% | 5.1% | -14.1% | · | 0.0% | -5.2%
O=c1cc(-c2ccc(O)cc2)oc2ccc(O)cc12 | ? | 10.2% | 12µM* | ? | ? | 3.55µM*
S=C(NNC(=S)Nc1ccccc1)Nc1ccccc1 | ? | 5.2% | ? | · | ? | ?
COc1ccc(-n2nc3cc(C)c(NC(=O)c4cccnc4)cc3n2)cc1 | ? | ? | 1.07µM* | 27.6% | ? | ?
CCCSc1nc2c([nH]c3ccccc32)c(=O)n1C | · | · | -0.4% | · | · | ·
Oc1cccc(/C=N/Nc2cccc3cccnc23)c1 | ? | ? | 0.675µM* | · | ? | ?
CN(C)c1ccc(/C=C2/SC(=O)N(CCN=C3NS(=O)(=O)c4ccccc43)C2=O)cc1 | ? | 12.5% | -12.9% | · | ? | ?
O=C1CCCC/C1=C\Nc1ccc(Cl)cn1 | ? | ? | 16.9µM* | ? | ? | ?
SMILES | NPC1 promoter act | ELG1 genotox | FLuc modulator | SMN2 splice enh | ELG1 DNA repair | Rab9 promoter act
Cc1cc(OCC(=O)N(C)C2CCCCC2)cc(C)c1Cl | 12.1% | ? | ? | 22.9% | 4.5% | 1.6%
O=C(COc1ccc(Cl)cc1Cl)NC(=O)N1CCCCC1 | 25.2% | 2.91µM* | 3.38µM* | 2.24µM* | ? | ?
O=C1C(=O)c2c(C(=O)c3ccccc3)coc2-c2ccccc21 | 1.0% | 10µM* | ? | -2.4% | ? | 1.8%
N#Cc1c(N2CCCC(O)C2)nc(N)c2c(N)nc3c(c12)CC(=O)N3C12CC3CC(CC(C3)C1)C2 (stereo unspecified) | -2.9% | -8.2% | 5.36µM* | -85.0% | ? | -10.9%
Cc1nn(Cc2ccccc2)c(Cl)c1C(=O)NCCc1ccccc1 | 2.51µM* | ? | 9.53µM* | 14.1µM* | ? | 2.24µM*
COc1ccc2nc(NC(=O)c3ccoc3C)sc2c1 | 0.631µM* | ? | 1.2µM* | 2µM* | ? | 0.447µM*
O=c1oc2cc(O)ccc2cc1-c1nnc(Nc2ccccc2F)s1 | · | · | 2.39µM* | 3.98µM* | · | ·
Cc1oc(=O)c(NC(=O)c2ccccc2)cc1C(C)O (stereo unspecified) | 9.0% | 8.5% | 6.8% | · | 17.0% | 10.9%
CCOC(=O)N1CCC2(CC1)OC(=O)C(C)=C2C(=O)NCc1ccc(C)cc1 | · | · | -10.2% | · | · | ·
COc1ccc(N(CC(=O)Nc2nc3ccc(C)cc3s2)S(=O)(=O)c2c(C)nn(C)c2C)cc1 | -2.5% | -10.5% | ? | 1.6% | 18.4µM* | -0.1%
N#CC(c1ccccc1O)N1N=C(c2ccccc2)CC1c1ccccc1 (stereo unspecified) | 16.2% | ? | 9.53µM* | · | ? | ?
COCCN(CCOC)C(=O)C1CCCN(S(=O)(=O)c2ccc(NC(=O)OC)cc2)C1 (stereo unspecified) | 0.8% | 0.3% | 1.6% | · | 0.0% | -3.1%
COc1cccc(CN2CC(C(=O)N3CCCCCC3)CCC2=O)c1 (stereo unspecified) | 0.6% | 1.8% | -6.4% | · | ? | 23.1%
COc1ccc(C(C(=O)NCC2CCCO2)N(C(=O)CNC(=O)c2cccs2)c2ccccc2C)cc1OC (stereo unspecified) | -4.3% | 1.6% | 3.5% | 0.2% | 0.8% | 0.0%
CC1(C)CC2CC(C)(CN2C(=O)c2cc(-c3ccccc3)on2)C1 (stereo unspecified) | -2.8% | -9.7% | -0.3% | · | -15.6% | -4.0%
COc1ccc(NC(=O)/C=C/c2ccc(C)o2)cc1S(=O)(=O)N1CCOCC1 | -0.9% | -4.8% | -2.2% | -28.3% | ? | -4.8%
O=C(CCS(=O)(=O)c1ccc(Cl)cc1)Nc1nc(-c2cccnc2)cs1 | 15.8% | · | 5.2% | · | ? | ?
CC(=O)c1c(C)[nH]c(C(=O)CN2C(=O)NC3(CCCCC3)C2=O)c1C | 0.4% | 17.0% | 0.0% | · | ? | 14.6%
COc1ccc(-c2cc(C(=O)N/N=C/c3cccnc3)c3ccccc3n2)cc1 | 2.9% | 3.2% | 1.07µM* | · | ? | 23.6%
